Data: the supplement of paper PMC10105736
Unmarked numbers belong to inactive results.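 Rule for the calls: active = MAPPIT score above the 99th percentile of random reference set scores in the same batch; inactive = at or below it.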

Experiments:
Experiment in all cases: MAPPIT interaction score (arbitrary units); higher = stronger binary interaction signal, active = hit call of the paper
[1] = molecular target: CG15347; conditions: MAPPIT configuration: N-C; pair source set: screen_3
[2] = molecular target: CG1532; conditions: MAPPIT configuration: N-N; pair source set: Finley_Y2H
[3] = molecular target: CG7560; conditions: MAPPIT configuration: N-N; pair source set: Finley_Y2H
[4] = molecular target: CG15443; conditions: MAPPIT configuration: N-N; pair source set: Curagen_low_conf
[5] = molecular target: Gs1; conditions: MAPPIT configuration: N-N; pair source set: DPIM
[6] = molecular target: Mpp6; conditions: MAPPIT configuration: N-N; pair source set: DPIM
[7] = molecular target: CG15449; conditions: MAPPIT configuration: N-N; pair source set: Finley_Y2H
[8] = molecular target: CG5946; conditions: MAPPIT configuration: N-N; pair source set: Finley_Y2H
[9] = molecular target: PHDP; conditions: MAPPIT configuration: N-N; pair source set: Finley_Y2H
[10] = molecular target: Prim2; conditions: MAPPIT configuration: N-N; pair source set: Finley_Y2H
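Note: HEK293T cells with Epo stimulation, STAT-responsive firefly luciferase reporter, fold induction versus unstimulated cells divided by the larger fold induction of two negative controls lacking either bait or prey.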

B1: aph-1 (protein)
chain: MTLPEFFGCTFIAFGPPFALFVFTIANDPVRIIILIAAAFFWLLSLLISSLWYALIPLKEFLAFGVVFSVCFQEAFRYIIYRILRSTEQGLHAVAEDTRVTDNKHILAYVSGLGFGIISGMFALVNVLADMSGPGTMGLKGGTELFFVTSAAQALSIILLHTFWSVIFFNAFDTNNYIHIGYVVFSHLFVSLITLLNANELYTTTLLINYLVTILTGVLAFRVAGGTSRSFRKFITCQ
- MAPPIT interaction score [1]: 3.73

B2: sel (protein)
chain: MLTKALILFGLLALAQGYSFTSREVKCHVCKAVVTELEEAIAKEDPHKMADVSGFRLDAQGNSISKKVRLVKSEMFLTELMEKICEKMDDYLKATYKSNGKFTLLKMIINGQMNPDSSLVDFVQDGDLNKSLGHFCNEVLEDNDEIFVKAFQAEELGNDLDIKICSEQASYCDESPVQEEYDFDGKEEL
- MAPPIT interaction score [2]: -0.121
- MAPPIT interaction score [3]: 0.327

B3: eEF5 (protein)
chain: MAELDDQFETTDSGASTTYPMQCSALRKNGFVMLKSRPCKIVEMSTSKTGKHGHAKVHMVGIDIFSNKKYEDICPSTHNMDVPNVKREDLQLIAISDDSFLTLMTESGDLREDLKVPEGELGEQLRLDFDSGKDLLCTVLKACGEECVIAIKTNTALDK
- MAPPIT interaction score [4]: 0.896
- MAPPIT interaction score [5]: 0.522
- MAPPIT interaction score [6]: -0.193

B4: RhoGAP68F (protein)
chain: MDAHSRFAPRLPGPAINPIVDNSDEPQPSLSDLHDFEPKLEFDDTELLAPSPLEKDVMVGDFVLAEDPELEPEEDVNPLEDDFEDQLREQSENFQTPRNKCDFLGTDKQGRHIFGIYASRFPEKSQLEGFVREIIKEIEPFVENDYILVYFHQGLKEDNKPSAQFLWNSYKELDRNFRKNLKTLYVVHPTWFIRVIWNFFSPFISDKFRKKLVYISSLDELRQALGLNKLKLPDNICDLDDKLNPSRKPSTPPPSSNINASRQQQHKMATTHQFGVPLKFIVMNSPCLNSIPPIVRKCVDSLSITGVIDTEGIFRRSGNHSEIMALKERVNRGEDVDLKSVNVHVIAGLLKSFLRDLAEPLLTFELYEDVTGFLDWPKEERSRNVTQLIREKLPEENYELFKYIVEFLVRVMDCEDLNKMTSSNLAIVFGPNFLWSRSTSTSLEEIAPINAFVDFVLQNHKDIYLIDVNQRTVSVD
- MAPPIT interaction score [7]: 0.0825
- MAPPIT interaction score [8]: 0.206
- MAPPIT interaction score [9]: 0.248
- MAPPIT interaction score [10]: 3.38 (active)
